Data taken from article PMC5540273 (PLoS ONE, 2017).
Read-outs that look alike come from different tables or passages of the source.

Assays:
Conditions in all cases: n = 1
KIT = test system: KIT
LATS1 = test system: LATS1
LATS2 = test system: LATS2
LCK = test system: LCK
LIMK1 = test system: LIMK1
LIMK2 = test system: LIMK2
LKB1 = test system: T1, LKB1
T1 construct: gene STK11

LOK = test system: T2, LOK
T2 construct: gene STK10

LRRK2 = test system: LRRK2
LTK = test system: LTK
[1] = concentration: 1 μM, replicates: in singlicate
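Also: KINOMEscan kinase panel screen.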

SMILES	%Inh (KIT; [1]) [%]	%Inh (LATS1; [1]) [%]	%Inh (LATS2; [1]) [%]	%Inh (LCK; [1]) [%]	%Inh (LIMK1; [1]) [%]	%Inh (LIMK2; [1]) [%]	%Inh (LKB1; [1]) [%]	%Inh (LOK; [1]) [%]	%Inh (LRRK2; [1]) [%]	%Inh (LTK; [1]) [%]	%Inh (KIT; 1 µM) [%]	%Inh (LATS1; 1 µM) [%]	%Inh (LATS2; 1 µM) [%]	%Inh (LCK; 1 µM) [%]	%Inh (LIMK1; 1 µM) [%]	%Inh (LIMK2; 1 µM) [%]	%Inh (LKB1; 1 µM) [%]	%Inh (LOK; 1 µM) [%]	%Inh (LRRK2; 1 µM) [%]	%Inh (LTK; 1 µM) [%]
O=C(O)COc1ncnc2cc(-c3ccc4[nH]ncc4c3)sc12	21	0	48	0	0	0	0	2	0	97.3	–	–	–	–	–	–	–	–	–	–
Cc1cc(N2Cc3ccccc3C2)nc(Nc2ccc(S(=O)(=O)N3CCOCC3)cc2)n1.Cl [GSK1669917]	0	29	10	4	0	16	12	0	0	0	–	–	–	–	–	–	–	–	–	–
CCn1c(-c2cccnc2O)nc2cnccc21 [SB-736715]	0	0	0	0	0	0	27	0	0	0	–	–	–	–	–	–	–	–	–	–
Cc1ccc(NC(=O)Nc2cccc(Cl)c2)cc1-c1ccc(C(=O)Nc2ccncc2)cc1 [GSK1398468]	99.6	0	0	25	0	12	0	0	0	7	–	–	–	–	–	–	–	–	–	–
Cc1nnc(-c2ccc3occ(-c4ccc(S(C)=O)cc4)c3c2)[nH]1 (stereo not drawn)	20	19	0	46	0	0	23	98.7	0	0	–	–	–	–	–	–	–	–	–	–
COc1ccccc1CNC(=O)c1cc(C(=O)c2ccccc2C)c[nH]1 [GSK364507]	41	0	0	12	8	5	0	0	0	0	–	–	–	–	–	–	–	–	–	–
Cc1ccc(NC(=O)Nc2cccc(C(F)(F)F)c2)cc1 [GSK955403]	–	–	–	–	–	–	–	–	–	–	91.4	0	20	6	0	10	16	0	0	0
O=S(=O)(c1ccc(-c2ccnc3[nH]ccc23)cc1)N1CCCC1 [GSK846226]	23	0	68	5	7	21	5	0	0	0	–	–	–	–	–	–	–	–	–	–
COc1ccc(Nc2nccc(NCCNC(=O)Nc3ccccc3F)n2)cc1 [GSK1379901]	57	44	0	20	4	3	0	0	0	0	–	–	–	–	–	–	–	–	–	–
COc1ccc(C2=C(Nc3cccc(C(=O)O)c3)C(=O)NC2=O)cc1 [SB-390765]	6	26	20	10	100	0	11	28	0	11	–	–	–	–	–	–	–	–	–	–
CN1C(=O)C(Nc2ccc(Cl)c(C(=O)O)c2)=C(c2ccc(Cl)cc2)C1=O [SB-404290]	1	15	15	23	7	0	18	4	0	9	–	–	–	–	–	–	–	–	–	–
Cn1ccc2ncnc(Oc3cccc(C(=O)Nc4ccccc4)c3)c21	35	0	6	7	100	0	25	0	0	2	–	–	–	–	–	–	–	–	–	–
COc1cc(Nc2nccc(N3CCC(NC(=O)Nc4cc(C)ccc4C)C3)n2)cc(OC)c1OC (stereo not drawn) [GSK1379762]	78	0	0	21	20	15	0	25	22	67	–	–	–	–	–	–	–	–	–	–
Cn1ccc2ncnc(Oc3ccc(NC(=O)Nc4ccccc4)cc3)c21	100	16	13	20	1	1	0	94.8	24	0	–	–	–	–	–	–	–	–	–	–
CCCc1ccc(S(=O)(=O)NC2CCN(c3ccnc(Nc4ccc(F)cc4)n3)C2)cc1 (stereo not drawn) [GSK1379715]	12	0	0	0	14	0	0	0	19	4	–	–	–	–	–	–	–	–	–	–
COc1cc2ncnc(Nc3ccc4nc(-c5ccccc5)[nH]c4c3)c2cc1OC.Cl [GW282450]	72	0	0	33	0	0	0	5	0	11	–	–	–	–	–	–	–	–	–	–
CC1=C(C(=O)Nc2cc3cn[nH]c3cc2F)C(c2ccc(C(F)(F)F)cc2)CC(=O)N1 (stereo not drawn) [GSK429286]	9	0	39	22	0	0	0	0	12	0	–	–	–	–	–	–	–	–	–	–
Cc1cccc(-c2nc(Nc3ccncc3)c3ccccc3n2)n1 [GW855857]	10	3	0	9	12	5	18	37	0	21	–	–	–	–	–	–	–	–	–	–
